A selection: hits, their analogues and other compounds. The true share with any hit is near 3%.
TRb SRC2 PPI: TRbeta-SRC2 interaction inhibition | P10828 | TRbeta-SRC2 peptide binding, fluorescence polarization; receptor liganded with 1 µM T3 | Potency, µM (titrated, usually from 106 µM), for the others: at the top dose activity change, negative = inhibition, actives largely listed as inhibitors | 280,000 compounds, 0.065% hits;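 note: plate controls were bound peptide for no effect and peptide without receptor for full effect; nearly all actives have a fitted effect of over 50% in size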
Target sequence (P10828 whole entry, looked up): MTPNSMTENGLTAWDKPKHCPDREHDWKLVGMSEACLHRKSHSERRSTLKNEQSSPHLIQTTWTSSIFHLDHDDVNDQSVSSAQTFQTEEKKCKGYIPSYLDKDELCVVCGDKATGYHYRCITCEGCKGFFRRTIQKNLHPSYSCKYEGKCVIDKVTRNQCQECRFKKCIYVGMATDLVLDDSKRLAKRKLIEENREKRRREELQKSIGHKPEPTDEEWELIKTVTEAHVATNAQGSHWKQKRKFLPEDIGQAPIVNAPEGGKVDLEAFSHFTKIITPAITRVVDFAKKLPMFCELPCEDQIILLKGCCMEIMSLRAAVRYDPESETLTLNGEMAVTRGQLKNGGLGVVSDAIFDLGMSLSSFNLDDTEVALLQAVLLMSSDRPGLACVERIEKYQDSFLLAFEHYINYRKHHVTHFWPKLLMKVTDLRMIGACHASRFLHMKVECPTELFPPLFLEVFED
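Binding of a 20-amino-acid Texas Red SRC2 peptide (20 nM) to TRb ligand-binding domain (0.6 uM) with agonist T3 at 1 uM was followed by fluorescence polarization after a 5 hr room-temperature incubation.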
Tau fluor cs: counter-screen for tau fibril formation inhibitors | tau K18 P301L Alexa594 fluorescence, heparin fibrillization | Potency, µM (top dose mostly 57.7 µM), inactives show at the top dose activity change, negative = decrease | 280,000 compounds, 0.93% hits | AID 1463; note: nearly all actives have a fitted effect of over 55% in size
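Human K18 P301L tau (15 uM unlabeled plus 0.24 uM Alexa 594-labeled, final) in 100 mM sodium acetate pH 7 was mixed with compound and 20 uM heparin and incubated 6 hr at 37 C.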
Tau fibril ThT: blocks human tau fibril formation measured by thioflavin T; 270,000 compounds, 2.1% hits; P10636; AID 1460; recombinant tau K18 P301L (four-repeat tau fragment), heparin-induced fibrillization, ThT fluorescence; Potency, µM (doses to about 57.4 µM), for the others: top-dose activity, negative = inhibition, most hits filed as inhibitors; note: nearly all actives have a fitted effect of over 55% in size
Target sequence (P10636 561-689 P618L limits assumed): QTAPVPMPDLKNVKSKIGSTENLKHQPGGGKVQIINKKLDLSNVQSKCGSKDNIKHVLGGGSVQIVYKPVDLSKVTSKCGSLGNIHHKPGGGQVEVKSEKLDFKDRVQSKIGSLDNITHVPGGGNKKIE
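Heparin-induced fibrillization of the P301L-mutant K18 repeat-domain fragment of human tau was followed by ThT binding in quantitative high-throughput format.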
Tau FP inhib: tau fibrillization inhibition (FP) | P10636 | K18 P301L tau heparin fibrillization, Alexa594 FP, 6 h | Potency, µM (titrated, usually from 57.7 µM), for the others: at the top dose activity, negative = inhibition, hits mostly inhibitors | 280,000 compounds, 0.39% hits | AID 1468; note: nearly all actives have a fitted effect of over 55% in size
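FP of Alexa 594-tau after heparin (20 uM) induction. Substrate: human K18 P301L, 15 uM unlabeled, 0.24 uM labeled. Buffer 100 mM sodium acetate pH 7. 6 hr, 37 C.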
TexasRed fluor: alters Texas Red total fluorescence, flagging assay interference; TRb/SRC2 Texas Red total fluorescence interference; Potency, µM (top dose mostly 106 µM), for the others: top-dose fluorescence change, negative = quenching; 280,000 compounds, 0.29% hits; active = well fitted curve in either direction with a large enough effect; inconclusive = small, poorly fitted or top-dose-only effect
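Flags fluorescent or light-absorbing compounds by total fluorescence, S + 2P, at 555 nm excitation and 632 nm emission. Mixture: 20 nM Texas Red SRC2 peptide, 0.6 uM human TRb LBD, 1 uM T3, 5% DMSO; compound exposure 5 h at ambient temperature.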
The depositor's hits bear a star; ? = inconclusive; . = no result given; [ ] = remark or other dose. Unless noted, calls come from the whole dose curve; as a rule, active = well fitted curve in the direction sought with a large enough effect; inconclusive = small, poorly fitted or top-dose-only effect, or another doubt; inactive = no such curve, though single readings can be large; an effect the other way counts as inactive or inconclusive. Unless noted, % is set by controls: 0 for no effect and ±100 for the full control effect; potency is the fitted concentration of half-maximal effect.

SMILES	TRb SRC2 PPI	Tau fluor cs	Tau fibril ThT	Tau FP inhib	TexasRed fluor
Cc1[nH]c2ccccc2c1SCc1ccccc1	-6%	18µM*[quencher]	?	-5%	-3%
O=C(O)c1ccccc1NCc1ccco1	-4%	9%	1%	0%	3%
O=C(O)c1ccc(N=Nc2c(O)[nH]c3ccccc23)cc1	-10%	-10%	16µM*	5%	-6%
COc1ccc(S(=O)(=O)NCCc2sc(-c3cccnc3)nc2C)c(F)c1	-6%	-8%	-8%	-7%	-2%
CCN1C(=O)[C@H]2[C@H]3[C@H](O)[C@H](O)C/C(=N/O[C@@H]4O[C@@H](COC(C)=O)[C@@H](OC(C)=O)[C@@H](OC(C)=O)[C@H]4OC(C)=O)[C@@H]3CC[C@@H]2C1=O	-2%[11.2 µM]	-2%[11.6 µM]	0%[11.5 µM]	-2%[11.6 µM]	1%[11.2 µM]
CCn1c(Cl)c(C=O)s/c1=N\S(=O)(=O)c1ccccc1	-2%	-27%	8.9µM*	7.1µM*	1%
CC(C)CC(=O)Nc1nnc(SCC(=O)Nc2ccc(F)cc2)s1	-3%	-17%	-1%	?	-3%
O=C(N/N=C/C1=C(N2CCOCC2)C(=C\c2ccccc2)/CC1)Nc1ccccc1	1%	-19%	?	0%	1%
O=C(N/N=C/c1ccccc1)c1ccc(N2CCOCC2)c([N+](=O)[O-])c1	-4%	-2%	3%	-4%	1%
Cc1cc(-c2csc(N)n2)c(C)n1C	-16%	?	32µM*	?	8%
COc1ccc(/C=N/Nc2ncccc2[N+](=O)[O-])c(OC)c1	3%	?	13µM*	1%	-1%
CCOc1ccc(N=Nc2c(=O)[nH]n3c(=O)cc(C)[nH]c23)cc1	-1%	-13%	3.5µM*	8%	-17%
COC(=O)C/C=C\[C@@H](C)[C@@H]1C=C[C@H](OC(C)=O)[C@H](COC(C)=O)O1	0%[11.2 µM]	-1%[11.6 µM]	-4%[11.5 µM]	1%[11.6 µM]	-4%[11.2 µM]
O=S(=O)(Nc1cc(Sc2cccc3cccnc23)c(O)c2ccccc12)c1ccc(F)cc1	?	14µM*[quencher]	13µM*	28µM*	-9%
O=C(NNC(=S)Nc1ccc(Cl)cc1Cl)c1ccc(N2CCOCC2)c([N+](=O)[O-])c1	0%	?	5µM*	?	1%
O=C(CSc1ncnc2scc(-c3ccccc3)c12)N1CCN(Cc2ccc3c(c2)OCO3)CC1	4%	-21%	?	-14%	45µM*[fluorescent]
CCN(CC)c1ccc(N=Cc2ccc([N+](=O)[O-])o2)cc1	?	?	10µM*	11µM*	6%
COc1ccc2c(c1)-c1nc(/N=C/c3ccc(O)c(OC)c3)sc1CC2	1%	-24%	32µM*	?	-1%
O=C(O)c1cc(N/N=C/c2ccc(N3CCOCC3)s2)ccc1Cl	4%[53 µM]	?	11µM*	?	-18%[53 µM]
Cc1ccc(Cl)cc1N1CCN(S(=O)(=O)c2ccc3c(c2)CC(C)N3C(=O)C2CCC2)CC1 (stereo unspecified)	-13%	7%	8%	-9%	16µM*[quencher]
Oc1ccccc1C(Nc1nccs1)c1ccc2cccnc2c1O (stereo unspecified)	-6%	?	20µM*	-3%	-2%
COc1ccc(OC)c(NC(=O)[C@H](CSCc2ccccc2)N2Cc3ccccc3C2=O)c1	-6%	?	-11%	8%	0%
C[C@H](CCC(=O)O)C1CC[C@H]2C3CC[C@@H]4C[C@H](O)CC[C@]4(C)C3C[C@H](O)[C@]12C (stereo partly specified)	3%	3%	-5%	-1%	3%
O=C(CNc1cccc2ccccc12)N/N=C/c1cccc(Oc2ccccc2)c1	7%	7.9µM*[quencher]	?	?	-2%
CCc1ccccc1NC(=O)CC1NCCNC1=O (stereo unspecified)	0%[11.2 µM]	-9%	-4%	-2%	-28%[11.2 µM]
SMILES	TRb SRC2 PPI	Tau fluor cs	Tau fibril ThT	Tau FP inhib	TexasRed fluor
C[C@H]1Cc2c(-c3ccccc3)nc3c(c2CO1)CN(S(=O)(=O)c1ccc2c(c1)OCCN2C)CC3	7%[11.2 µM]	8%[11.6 µM]	10%[11.5 µM]	2%[11.6 µM]	-22%[11.2 µM]
Cc1nn(-c2ccccc2)c(N)c1-c1ccccc1	1%	-2%	-6%	8%	-1%
NS(=O)(=O)c1ccc(NC(=O)COC(=O)c2cn(-c3ccccc3)nc2-c2ccccc2)cc1	-3%	?	0%	11µM*	-2%
CCc1ccc(-n2c(=O)c3c4c(sc3n(Cc3ccccc3C#N)c2=O)CCC4)cc1	0%	16%	13%	-9%	4%
Nc1c(C(=O)c2ccccc2)sc2snc(SCC(=O)c3ccccc3)c12	-3%	?	7.9µM*	?	-10%
CCC/C=C(\CCC)C(NC(=O)c1cccs1)c1ccc(C(=O)OC)cc1 (stereo unspecified)	-5%	-10%	-15%	3%	0%
Cc1cccc(NC(=S)NNC(=O)c2cccc([N+](=O)[O-])c2)c1	-3%	-23%	?	10%	-4%
C=CCOC(=O)NC(CC(=Nc1ccc(OC)cc1)C(=O)OC)c1ccccc1 (stereo unspecified)	8%	-4%	-7%	-4%	-2%
COc1ccc2c(c1)Sc1ccccc1N2CCN(C)C	5%	-5%	-5%	2%	1%
Cc1cc(C)c2c(c1)/C(=C/C(=O)c1ccc(Br)s1)C(=O)N2	-2%	20µM*[quencher]	28µM*	-13%	-3%
O=[N+]([O-])c1ccccc1C1Nc2cccc3cccc(c23)N1	-11%	?	?	-5%	-14%
Cn1c(=O)c(NC2CCCCC2)c2c3c(cccc31)C(=O)c1ccccc1-2	3%	?	-15%	-1%	4%
CCOc1ccc(NC(=O)c2c(NCc3sccc3C)sc3c2CCCCC3)cc1	1%	?	14µM*	?	1%
Fc1ccc2c(c1)-c1nc(-c3ccccc3)cc(-c3ccccc3)c1CO2	1%	-21%	-3%	?	-1%
Nc1ccccc1NC1CCCCC1	-5%	?	22µM*	-7%	0%
CC1=NN(C(N)=S)C(=O)C1N=Nc1ccccc1C (stereo unspecified)	9%	-15%	10µM*	4%	-1%
O=C(N/N=C/c1c[nH]c2ccccc12)c1cc(-c2ccc3ccccc3c2)n[nH]1	16%	5%	3%	6%	-3%
CCCC(=O)N1CCN(c2ccc([N+](=O)[O-])c(NC(C)c3ccccc3)c2)CC1 (stereo unspecified)	-3%	-19%	14µM*	7%	-3%
COc1ccc(CNC(=O)C(C#N)c2nc3ccccc3nc2N2CCN(C)CC2)cc1 (stereo unspecified)	7%	-30%	16µM*	-1%	-3%

Screens deposited in PubChem by National Center for Advancing Translational Sciences (NCATS).
